According to PubChem BioAssay (NCATS):
Inconclusive results are not listed. This is one part of the list. Calls of active or inactive are those of the source. Unless noted, calls come from the whole dose curve; as a rule, active = well fitted curve in the direction sought with a large enough effect; inconclusive = small, poorly fitted or top-dose-only effect, or another doubt; inactive = no such curve, though single readings can be large; an effect the other way counts as inactive or inconclusive.

What was measured:
[1] = biological target: Rap guanine nucleotide exchange factor 3 (Homo sapiens) (UniProt O95398); assay: Confirmatory qHTS for agonist of cAMP-regulated guanine nucleotide exchange factor 3 (EPAC1) (AID 1645881);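 note: EPAC1 catalysed release of BODIPY-GDP from Rap1B seen as fluorescence loss; 100% = effect of cAMP agonist control; nearly all actives have a fitted effect of over 75% in size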
[2] = biological target: Rap guanine nucleotide exchange factor 4 (Homo sapiens) (UniProt Q8WZA2); assay: Confirmatory qHTS for agonist of cAMP-regulated guanine nucleotide exchange factor 4 (EPAC2) (AID 1645884);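 note: nucleotide exchange releases bodipy-GDP from Rap1 and this lowers its fluorescence; % is set by controls: 0 for no effect and ±100 for the full control effect; nearly all actives have a fitted effect of over 65% in size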
[3] = biological target: Rap guanine nucleotide exchange factor 4 (Homo sapiens) (UniProt Q8WZA2); assay: Confirmatory qHTS for antagonist of cAMP-regulated guanine nucleotide exchange factor 4 (EPAC2) (AID 1645885); note: nearly all actives have a fitted effect of over 25% in size; note: potency is the fitted concentration of half-maximal effect; for activity change, negative = inhibition: % is set by controls: 0 for no effect and ±100 for the full control effect
[4] = biological target: Rap guanine nucleotide exchange factor 3 (Homo sapiens) (UniProt O95398); assay: Counterscreen qHTS for antagonist of cAMP-regulated guanine nucleotide exchange factor 3 (EPAC1) (AID 1645888);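 note: fluorescence loss as bound BODIPY-GDP is released from Rap1B; % of control where 0% means no effect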
Method in brief: (§1)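 Rap1B–BODIPY-GDP (250 nM) with 50 uM GDP; compounds pin-transferred to 9.74 nM–152 uM final (activator) or from 7.32 nM upwards (inhibitor). Fluorescence Ex/Em 480/540 nm read at 5 and 30 min, then after adding cAMP or buffer, at room temperature.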

[5] = biological target: Rap guanine nucleotide exchange factor 3 (Homo sapiens) (UniProt O95398); assay: Counterscreen qHTS for agonist of cAMP-regulated guanine nucleotide exchange factor 3 (EPAC1) (AID 1645889); note: % of control where 0% means no effect; nearly all actives have a fitted effect of over 40% in size
Method in brief: as §1

[6] = biological target: Tumor susceptibility gene 101 protein (Homo sapiens) (UniProt Q99816); assay: qHTS Assay for Iinhibitors of HIV-1 Budding by Blocking the Interaction of PTAP/TSG101: Hit Validation (AID 651600); note: potency is the fitted concentration of half-maximal effect; nearly all actives have a fitted effect of over 70% in size
Method in brief: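 Measuring PTAP–Tsg101 interaction by FP: protein at 10 uM and fluorescent peptide at 50 nM (final), buffer 10 mM HEPES pH 7.5 with 0.15 M NaCl, 3 mM EDTA, 0.1 mM TCEP, 0.01% Tween 20; 20 min incubation, r.t.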

[7] = biological target: Tyrosyl-DNA phosphodiesterase 1 (Homo sapiens) (UniProt Q9NUW8); assay: Confirmation Assay for Inhibitors of Tyrosyl-DNA Phosphodiesterase (TDP1) (AID 489007); conditions: recombinant human TDP1 enzymatic activity, dose-response; note: potency is the fitted concentration of half-maximal effect; nearly all actives have a fitted effect of over 40% in size
Method in brief: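 Recombinant E. coli-expressed Tdp1 (1 nM final) was preincubated with compounds 15 min at room temperature, then reacted 5 min with 15 nM 5'-biotin/3'-phosphotyrosine-FITC DNA substrate; cleavage read as loss of AlphaScreen signal (10 ug/ml beads, 10 min).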

[8] = biological target: Vitamin D3 receptor (Homo sapiens) (UniProt P11473); assay: qHTS for Inhibitors of the vitamin D receptor (VDR): Hit Validation in Primary Screen (AID 602199); conditions: VDR-coactivator inhibition assay, qHTS confirmation; note: potency is the fitted concentration of half-maximal effect
Method in brief: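 Fluorescence polarization (Ex 620/Em 688 nm) of Alexa 647-SRC2-3 peptide with 800 nM VDR and 5 uM LG19078. Compounds at several concentrations, 2 h at room temperature.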

[9] = biological target: Vitamin D3 receptor (Homo sapiens) (UniProt P11473); assay: qHTS for Inhibitors of the vitamin D receptor (VDR): Hit Validation using a Fluorescein Assay (AID 602200); conditions: VDR-coactivator binding, fluorescein fluorescence polarization; note: potency is the fitted concentration of half-maximal effect
Method in brief: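 Fluorescence polarization: 1.5 uM VDR-LBD, 5 uM LG19078 and 5 nM fluorescein-labeled SRC2-3 peptide (final) with compounds, 2 h at room temperature. Read at Ex 495/Em 520 nm; peptide-only wells served as control.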

[10] = biological target: Vitamin D3 receptor (Homo sapiens) (UniProt P11473); assay: qHTS for Inhibitors of the vitamin D receptor (VDR): Hit Validation using a Beta-Lactamase Assay (AID 602202); note: potency is the fitted concentration of half-maximal effect
Method in brief: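 Stably transfected HEK293 cells expressing VDR-GAL4 DNA-binding domain fusion with UAS-driven beta-lactamase reporter, activated by agonist LG190178; compounds incubated 18 h, then FRET beta-lactam substrate 2 h; cleaved substrate read at 447 nm emission.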

[11] = qHTS for Inhibitors of the vitamin D receptor (VDR): Hit Validation using a Cytotoxicity Assay (AID 602204);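 note: cells co-treated with VDR agonist LG190178 at 300 nM; potency is the fitted concentration of half-maximal effect; nearly all actives have a fitted effect of over 75% in size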
Method in brief: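 Compounds were applied to 20,000 cells per well after a 4-hour attachment period and incubated 18 hours. Cellular ATP was then detected luminescently following a 30-minute reagent step.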

[12] = qHTS for Inhibitors of Plasmodium falciparum (DD2) proliferation (AID 504314);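 note: parasite DNA measured by SYBR Green fluorescence after red cell lysis; plate controls were DMSO vehicle for no effect and artemisinin wells for full effect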
Method in brief: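 Erythrocytes infected with P. falciparum Dd2 (0.3% parasitemia, 2.5% hematocrit) exposed to compound 72 h at 37C, 5% CO2. Parasite DNA quantified by SYBR Green fluorescence after saponin/Triton lysis overnight; normalized to 0.29 uM artemisinin and DMSO.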

[13] = qHTS for Inhibitors of Plasmodium falciparum (GB4) proliferation (AID 504315);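 note: 0% = DMSO vehicle and -100% = 0.29 µM artemisinin control; nearly all actives have a fitted effect of over 50% in size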
Method in brief: (§2)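 Erythrocytes infected with P. falciparum line (0.3% parasitemia, 2.5% hematocrit final) incubated with compounds 72 h at 37 °C, 5% CO2; SYBR Green lysis buffer added, fluorescence read next day. Normalized to 0.29 uM artemisinin and DMSO.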

[14] = qHTS for Inhibitors of Plasmodium falciparum (7G8) proliferation (AID 504316);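 note: 0% = DMSO vehicle and -100% = 0.29 µM artemisinin full kill; nearly all actives have a fitted effect of over 65% in size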
Method in brief: as §2

[15] = qHTS for Inhibitors of Plasmodium falciparum (HB3) proliferation (AID 504318);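 note: 0% = DMSO vehicle and -100% = artemisinin control; nearly all actives have a fitted effect of over 60% in size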
Method in brief: as §2

[16] = qHTS for Inhibitors of Plasmodium falciparum (CP250) proliferation (AID 504320);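 note: plate controls were DMSO vehicle for no effect and 0.29 µM artemisinin control for full effect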
Method in brief: as §2

[17] = AP1 Signaling Pathway (AID 357; active = well fitted curve in either direction with a large enough effect, not every such curve was filed as active;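 note: ME-180 reporter cells stimulated with EGF at its EC50 level; % is set by controls: 0 for no effect and ±100 for the full control effect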); conditions: ME-180 (cervical carcinoma) AP-1-bla reporter, EGF-induced, beta-lactamase ratio, 5 h; at 7.69 µM (top of the series) unless noted
Method in brief: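 Beta-lactamase reporter under AP-1 response element, ME-180 background. Stimulus: EC50 EGF. Compound exposure 5 h, 37 °C. Detection: CCF4, 2.5 h RT, 460/530 nm. Values: AC50 from titration.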

[18] = NFAT Signaling Pathway (AID 444; active = well fitted curve in either direction with a large enough effect, not every such curve was filed as active;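 note: carbachol stimulus at about its EC50 of 1 µM final; % is set by controls: 0 for no effect and ±100 for the full control effect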); conditions: Jurkat NFAT-bla M1, carbachol, beta-lactamase ratio, 5 h; at 7.69 µM (top of the series) unless noted
Method in brief: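 Jurkat cells with NFAT-driven β-lactamase reporter and co-expressed M1 receptor, stimulated with carbachol (final 1 uM, ~EC50), compound titration, 5 h at 37 °C. CCF4 loaded 1 h at RT; 460/530 nm ratio gave %activity and AC50.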

[19] = biological target: Glucocorticoid receptor (Homo sapiens) (UniProt P04150); assay: GR-GFP Redistribution (AID 450;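 active = compounds whose dose series gives a full or clear partial fitted curve of increased nuclear translocation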; note: potency is the fitted concentration of half-maximal effect); conditions: U2OS GR-GFP nuclear translocation, laser cytometry, 2 h
Sequence of Glucocorticoid receptor (Homo sapiens) (P04150 whole entry, looked up): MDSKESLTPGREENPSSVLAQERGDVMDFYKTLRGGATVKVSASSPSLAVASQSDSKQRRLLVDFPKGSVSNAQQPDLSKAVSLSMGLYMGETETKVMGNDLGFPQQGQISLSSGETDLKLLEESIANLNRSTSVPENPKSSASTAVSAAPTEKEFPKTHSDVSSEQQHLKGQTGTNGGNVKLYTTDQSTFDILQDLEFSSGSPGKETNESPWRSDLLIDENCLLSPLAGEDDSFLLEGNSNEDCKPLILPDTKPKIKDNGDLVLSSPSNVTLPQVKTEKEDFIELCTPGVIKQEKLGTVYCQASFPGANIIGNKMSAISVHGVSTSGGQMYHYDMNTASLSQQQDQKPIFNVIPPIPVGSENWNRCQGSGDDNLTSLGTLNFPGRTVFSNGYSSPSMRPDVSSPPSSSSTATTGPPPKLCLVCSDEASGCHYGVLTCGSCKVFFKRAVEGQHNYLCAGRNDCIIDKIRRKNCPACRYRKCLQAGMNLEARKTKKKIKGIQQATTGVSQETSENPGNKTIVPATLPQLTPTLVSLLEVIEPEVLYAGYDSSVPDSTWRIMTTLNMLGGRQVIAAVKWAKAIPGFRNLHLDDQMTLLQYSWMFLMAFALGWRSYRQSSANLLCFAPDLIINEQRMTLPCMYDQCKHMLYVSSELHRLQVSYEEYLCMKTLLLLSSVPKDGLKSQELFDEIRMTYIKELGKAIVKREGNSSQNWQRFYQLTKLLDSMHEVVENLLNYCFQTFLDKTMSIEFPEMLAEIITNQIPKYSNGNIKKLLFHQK

Sequence of Rap guanine nucleotide exchange factor 3 (Homo sapiens) (O95398 whole entry, looked up): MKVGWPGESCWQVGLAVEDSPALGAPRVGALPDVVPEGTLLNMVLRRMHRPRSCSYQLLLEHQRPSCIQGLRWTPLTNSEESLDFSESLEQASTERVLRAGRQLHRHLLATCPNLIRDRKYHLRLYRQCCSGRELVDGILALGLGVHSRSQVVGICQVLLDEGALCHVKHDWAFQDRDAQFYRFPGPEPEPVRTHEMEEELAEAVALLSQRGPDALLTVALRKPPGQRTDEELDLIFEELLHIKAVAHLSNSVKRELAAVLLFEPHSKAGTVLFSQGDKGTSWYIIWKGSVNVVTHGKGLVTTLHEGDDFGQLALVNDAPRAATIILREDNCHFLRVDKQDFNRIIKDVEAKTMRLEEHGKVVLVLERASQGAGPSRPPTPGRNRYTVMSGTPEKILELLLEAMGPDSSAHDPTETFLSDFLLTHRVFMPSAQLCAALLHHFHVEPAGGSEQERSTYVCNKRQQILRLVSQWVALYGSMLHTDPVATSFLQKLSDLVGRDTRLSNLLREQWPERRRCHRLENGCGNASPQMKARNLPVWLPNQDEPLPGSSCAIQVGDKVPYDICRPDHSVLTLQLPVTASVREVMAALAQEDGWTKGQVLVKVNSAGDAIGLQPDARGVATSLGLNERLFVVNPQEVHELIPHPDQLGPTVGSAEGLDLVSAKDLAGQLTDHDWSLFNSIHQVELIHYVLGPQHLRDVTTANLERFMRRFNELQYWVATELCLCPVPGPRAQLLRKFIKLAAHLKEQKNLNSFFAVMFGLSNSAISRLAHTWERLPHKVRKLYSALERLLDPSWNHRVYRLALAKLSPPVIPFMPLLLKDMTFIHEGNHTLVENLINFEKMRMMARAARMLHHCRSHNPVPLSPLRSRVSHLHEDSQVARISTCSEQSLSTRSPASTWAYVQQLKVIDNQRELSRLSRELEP
Sequence of Vitamin D3 receptor (Homo sapiens) (P11473 whole entry, looked up, the tested form may be a part): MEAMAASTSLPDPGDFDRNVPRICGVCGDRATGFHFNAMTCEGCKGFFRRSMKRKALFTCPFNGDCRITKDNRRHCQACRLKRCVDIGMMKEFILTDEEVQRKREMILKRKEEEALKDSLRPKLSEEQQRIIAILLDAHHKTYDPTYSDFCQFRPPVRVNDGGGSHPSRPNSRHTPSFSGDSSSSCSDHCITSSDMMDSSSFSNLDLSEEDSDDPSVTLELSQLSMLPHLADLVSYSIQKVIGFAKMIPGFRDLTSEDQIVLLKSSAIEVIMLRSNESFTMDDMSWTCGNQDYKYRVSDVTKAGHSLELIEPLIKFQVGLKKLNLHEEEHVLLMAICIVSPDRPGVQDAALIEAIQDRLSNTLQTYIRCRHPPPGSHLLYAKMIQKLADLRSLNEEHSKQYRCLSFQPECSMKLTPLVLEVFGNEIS
Sequence of Rap guanine nucleotide exchange factor 4 (Homo sapiens) (Q8WZA2 whole entry, looked up): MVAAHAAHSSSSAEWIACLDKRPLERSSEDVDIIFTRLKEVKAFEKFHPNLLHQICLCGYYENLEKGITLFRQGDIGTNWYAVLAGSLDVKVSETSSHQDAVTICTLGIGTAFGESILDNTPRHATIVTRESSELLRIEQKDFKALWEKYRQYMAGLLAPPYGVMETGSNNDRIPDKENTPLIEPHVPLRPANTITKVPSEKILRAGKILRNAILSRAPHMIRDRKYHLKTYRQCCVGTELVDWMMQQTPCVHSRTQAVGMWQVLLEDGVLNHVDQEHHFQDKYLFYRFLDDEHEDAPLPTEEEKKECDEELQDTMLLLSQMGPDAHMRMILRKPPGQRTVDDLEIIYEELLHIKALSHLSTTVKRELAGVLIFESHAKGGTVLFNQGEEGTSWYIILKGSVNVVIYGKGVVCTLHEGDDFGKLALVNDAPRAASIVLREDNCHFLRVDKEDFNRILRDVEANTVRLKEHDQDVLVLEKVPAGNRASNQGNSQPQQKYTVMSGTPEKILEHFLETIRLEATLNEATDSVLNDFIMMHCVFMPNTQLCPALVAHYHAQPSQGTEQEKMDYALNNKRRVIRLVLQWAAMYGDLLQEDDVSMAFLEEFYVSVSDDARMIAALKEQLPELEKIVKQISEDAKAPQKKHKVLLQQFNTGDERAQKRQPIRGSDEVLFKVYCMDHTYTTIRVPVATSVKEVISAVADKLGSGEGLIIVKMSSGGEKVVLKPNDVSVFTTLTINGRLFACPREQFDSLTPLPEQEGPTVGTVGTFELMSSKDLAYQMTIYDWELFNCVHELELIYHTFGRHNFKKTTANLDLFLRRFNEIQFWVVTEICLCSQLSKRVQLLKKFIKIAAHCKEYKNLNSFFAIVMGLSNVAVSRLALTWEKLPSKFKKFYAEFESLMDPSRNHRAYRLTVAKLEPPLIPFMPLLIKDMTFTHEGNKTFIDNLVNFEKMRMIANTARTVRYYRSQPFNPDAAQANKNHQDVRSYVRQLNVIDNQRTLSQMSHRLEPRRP
Sequence of Tumor susceptibility gene 101 protein (Homo sapiens) (Q99816 whole entry, looked up): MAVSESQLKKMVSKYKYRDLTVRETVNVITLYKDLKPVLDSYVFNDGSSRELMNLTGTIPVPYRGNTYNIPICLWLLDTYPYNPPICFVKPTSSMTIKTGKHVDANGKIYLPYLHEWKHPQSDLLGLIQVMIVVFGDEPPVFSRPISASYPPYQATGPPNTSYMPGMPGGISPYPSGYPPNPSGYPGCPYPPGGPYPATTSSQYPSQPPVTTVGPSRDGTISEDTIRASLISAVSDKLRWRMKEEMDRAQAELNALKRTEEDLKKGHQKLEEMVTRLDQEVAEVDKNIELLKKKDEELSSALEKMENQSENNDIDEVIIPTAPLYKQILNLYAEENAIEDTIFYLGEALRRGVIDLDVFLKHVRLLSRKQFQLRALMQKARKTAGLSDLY
Sequence of Tyrosyl-DNA phosphodiesterase 1 (Homo sapiens) (Q9NUW8 whole entry, looked up): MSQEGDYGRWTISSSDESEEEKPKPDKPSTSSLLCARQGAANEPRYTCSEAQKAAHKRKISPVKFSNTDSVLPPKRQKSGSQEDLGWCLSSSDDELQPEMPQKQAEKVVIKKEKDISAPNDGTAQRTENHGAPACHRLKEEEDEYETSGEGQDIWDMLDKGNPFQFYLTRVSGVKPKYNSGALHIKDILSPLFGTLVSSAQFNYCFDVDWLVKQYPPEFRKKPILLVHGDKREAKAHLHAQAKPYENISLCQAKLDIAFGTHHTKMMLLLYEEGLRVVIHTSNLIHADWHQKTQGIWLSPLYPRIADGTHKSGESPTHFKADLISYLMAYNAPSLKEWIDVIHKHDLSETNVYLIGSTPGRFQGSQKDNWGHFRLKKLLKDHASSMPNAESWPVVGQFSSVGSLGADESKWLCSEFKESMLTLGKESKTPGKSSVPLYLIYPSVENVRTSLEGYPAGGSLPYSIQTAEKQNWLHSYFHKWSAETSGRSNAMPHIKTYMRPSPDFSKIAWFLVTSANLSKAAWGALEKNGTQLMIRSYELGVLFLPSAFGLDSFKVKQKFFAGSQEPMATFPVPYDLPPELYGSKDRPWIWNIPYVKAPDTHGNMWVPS

CC(C)(C)c1ccc(Cn2nnc3c(=O)[nH]c(C4CCN(C(=O)Cc5cccs5)CC4)nc32)cc1
inactive: Potency [1] | Potency [2] | Potency [3] | Potency [4] | Potency [5]

CCOc1ccc(S(=O)(=O)Nc2cc(NS(=O)(=O)c3ccc(OCC)cc3)cc(C(=O)O)c2)cc1
inactive: Potency [1] | Potency [2] | Potency [3] | Potency [4] | Potency [5]

CCCc1nc2c(Cl)cc(C(F)(F)F)cn2c1Cc1ccc(OC)cc1C
inactive: Potency [1] | activation [2] 5.33% [at 17.1 µM, percent relative to cAMP agonist control] | Potency [3] | activity change, negative = inhibition [4] -8.15% [at 30.8 µM] | activation [5] 14.3% [at 30.8 µM]

CC(=O)c1sc2nc(-c3ccco3)ccc2c1N
inactive: Potency [1] | Potency [2] | Potency [3] | Potency [4] | Potency [5]

CCc1noc(C)c1C(=O)N1CCCSC1=Nc1ccccc1Cl
inactive: Potency [1] | activation [2] 0.52% [at 17.1 µM, percent relative to cAMP agonist control] | Potency [3] | activity change, negative = inhibition [4] -10.8% [at 30.8 µM] | activation [5] -1.65% [at 30.8 µM]

CC1(C)[C@@H](O)CC[C@]2(C)C3C(O)C=C4[C@H]5C[C@@](C)(CO)CC[C@]5(C)CC[C@]4(C)[C@]3(C)CC[C@@H]12 (some centres undefined)
inactive: Potency [1] | activation [2] -6.54% [at 17.1 µM, percent relative to cAMP agonist control] | Potency [3] | activity change, negative = inhibition [4] -3.14% [at 30.8 µM] | activation [5] -1.49% [at 30.8 µM]

CCOC(=O)C(NS(=O)(=O)c1ccc(C)cc1)(C(F)(F)F)P(=O)(OCC(C)C)OCC(C)C (centres undefined)
inactive: Potency [1] | Potency [2] | Potency [3] | Potency [4] | Potency [5]

Nc1ccc(SC(F)(F)F)cc1C(=O)c1ccccc1
inactive: Potency [1] | activation [2] -2.87% [at 17.1 µM, percent relative to cAMP agonist control] | Potency [3] | activity change, negative = inhibition [4] -9.64% [at 30.8 µM] | activation [5] 5.87% [at 30.8 µM]

COc1ccc(C2=NN(c3ccccc3)C(c3cn(CCC(=O)O)nc3-c3ccccc3)C2)cc1 (centres undefined)
inactive: Potency [1] | Potency [2] | Potency [3] | Potency [4] | Potency [5]

Cc1cccc(C(=O)N=c2c(C#N)cc3c(=O)n4cccc(C)c4nc3n2Cc2ccco2)c1
inactive: Potency [1] | Potency [2] | Potency [3] | Potency [4] | Potency [5]

C=CCn1c(=O)/c(=C/c2ccc(C)o2)s/c1=C(/C#N)C(=O)c1ccccc1
inactive: Potency [1] | activation [2] 3.1% [at 17.1 µM, percent relative to cAMP agonist control] | Potency [3] | activity change, negative = inhibition [4] -7.69% [at 30.8 µM] | activation [5] 34.7% [at 30.8 µM]
active: Potency [6] 18.3 µM

CCc1ccc(NS(=O)(=O)c2cc3c4c(c2)CCN4C(=O)CC3)cc1
inactive: Potency [1] | Potency [2] | Potency [3] | Potency [4] | Potency [5]

O=C(NNC(=O)c1cc2cc(Br)ccc2oc1=O)c1ccc(O)cc1O
inactive: Potency [1] | Potency [2] | Potency [3] | Potency [4]
active: Potency [7] 56.2 µM

O=C(Nc1ccccc1Cl)/C(Cl)=C(\Cl)S(=O)c1ccccc1 (centres undefined)
active: Potency [8] 3.36 µM | Potency [9] 3.16 µM | Potency [10] 3.66 µM | Potency [11] 20.6 µM
inactive: Potency [1] | Potency [2] | Potency [3] | Potency [4] | Potency [5]

CC(C)(C)N1CC(c2nc3ccccc3n2CCOc2ccccc2)CC1=O (centres undefined)
inactive: Potency [1] | Potency [2] | Potency [3] | Potency [4] | Potency [5]

COC(=O)C1=C(C)N(Cc2ccccc2)C(=O)N[C@H]1c1cccc(C(F)(F)F)c1
inactive: outcome [12] | outcome [13] | outcome [14] | outcome [15] | outcome [16] | Potency [1] | activation [2] 7.76% [at 17.1 µM, percent relative to cAMP agonist control] | Potency [3] | activity change, negative = inhibition [4] -21.1% [at 30.8 µM] | activation [5] 10.2% [at 30.8 µM]

CCOC(=O)C1CCCN(c2nc3ccccc3nc2C(C#N)C(=O)OC(C)C)C1 (centres undefined)
inactive: activity change, negative = inhibition [17] -3.2% [at 17.2 µM] | activity change, negative = inhibition [18] -22.1% [at 17.2 µM] | Potency [19] > 20.6 µM | Potency [1] | activation [2] 6.19% [at 17.1 µM, percent relative to cAMP agonist control] | Potency [3] | activity change, negative = inhibition [4] 0.815% [at 30.8 µM] | activation [5] 36.1% [at 30.8 µM]

CCOC(=O)C1=C(C)OC(N)=C(C#N)C1c1cc2c(cc1Br)OCO2 (centres undefined)
inactive: Potency [1] | activation [2] -5.39% [at 17.1 µM, percent relative to cAMP agonist control] | Potency [3] | activity change, negative = inhibition [4] -23.2% [at 30.8 µM] | activation [5] 11% [at 30.8 µM]

CCCCC(CC)COC1(c2ccccc2)OC(=O)c2ccccc21 (centres undefined)
inactive: Potency [1] | Potency [2] | Potency [3] | Potency [4] | Potency [5]

O=C1/C(=C/c2ccco2)Oc2c1ccc(O)c2CN1CCCCC1
inactive: Potency [1] | Potency [2] | Potency [4] | Potency [5]
active: Potency [6] 32.6 µM | Potency [3] 84.9 µM
